We go through three sequences from paper PMC11006913.

Common to all, as to assay: PBM; 200 nM protein, PBS
What all share (conditions): dsDNA, one strand shown

The target in assay [1] is T1, VENTX (Homo sapiens, UniProt O95231 78-163, R121Q).
T1 sequence: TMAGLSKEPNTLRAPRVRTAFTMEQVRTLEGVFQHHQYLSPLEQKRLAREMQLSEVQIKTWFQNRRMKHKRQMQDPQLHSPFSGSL

Assay [2] has as its target HOXA4 (Homo sapiens, UniProt Q00056 201-287, W262R).
For assay [3], the target named is HOXA7 (Homo sapiens, UniProt P31268 116-202).
Assay [4] deals with ALX4 (Homo sapiens, UniProt Q9H161 200-286).
In assay [5] the target is PRRX1 (Homo sapiens, UniProt P54821 80-166, F113S).
Assay [6] addresses HOXB6 (Homo sapiens, UniProt P17509 132-218, K202E).
For assay [7], the target named is ALX4 (Homo sapiens, UniProt Q9H161 200-286, Q225E).
In assay [8] the target is HOXA2 (Homo sapiens, UniProt O43364 129-215, R185T).
The target of assay [9] is MSX2 (Homo sapiens, UniProt P35548 130-214, R199I).
For assay [10], the target named is HOXA2 (Homo sapiens, UniProt O43364 129-215, R185K).
Assay [11] has as its target HOXA4 (Homo sapiens, UniProt Q00056 201-287).
In assay [12] the target is MSX2 (Homo sapiens, UniProt P35548 130-214).
For assay [13], the target named is MSX2 (Homo sapiens, UniProt P35548 130-214, F161Y).
Assay [14] deals with VAX1 (Homo sapiens, UniProt Q5SQQ9 86-172, T142I).
The target in assay [15] is HOXA7 (Homo sapiens, UniProt P31268 116-202, W177C).
The target of assay [16] is ALX1 (Homo sapiens, UniProt Q15699 118-204).
The target of assay [17] is HOXA4 (Homo sapiens, UniProt Q00056 201-287, W262F).
For assay [18], the target named is PRRX1 (Homo sapiens, UniProt P54821 80-166).
In assay [19] the target is VAX1 (Homo sapiens, UniProt Q5SQQ9 86-172, K157R).
Assay [20] has as its target HOXB6 (Homo sapiens, UniProt P17509 132-218).

Chain of MSX2 (Homo sapiens, UniProt P35548 130-214, R199I) (P35548 130-214 R199I): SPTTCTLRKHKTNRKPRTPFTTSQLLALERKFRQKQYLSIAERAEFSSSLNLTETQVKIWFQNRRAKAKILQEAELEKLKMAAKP
Chain of HOXA4 (Homo sapiens, UniProt Q00056 201-287, W262R) (Q00056 201-287 W262R): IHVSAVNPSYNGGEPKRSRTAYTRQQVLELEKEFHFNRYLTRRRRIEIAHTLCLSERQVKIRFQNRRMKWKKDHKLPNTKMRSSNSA
Chain of VAX1 (Homo sapiens, UniProt Q5SQQ9 86-172, T142I) (Q5SQQ9 86-172 T142I): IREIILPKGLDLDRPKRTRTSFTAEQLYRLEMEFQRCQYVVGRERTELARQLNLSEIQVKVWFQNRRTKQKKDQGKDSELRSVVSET
Chain of HOXA4 (Homo sapiens, UniProt Q00056 201-287) (Q00056 201-287): as the sequence (Q00056 201-287 W262R) above, with R62W counted along it
Chain of PRRX1 (Homo sapiens, UniProt P54821 80-166) (P54821 80-166): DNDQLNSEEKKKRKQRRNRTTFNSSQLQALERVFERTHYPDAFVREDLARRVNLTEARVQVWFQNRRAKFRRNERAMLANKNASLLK
Chain of HOXA2 (Homo sapiens, UniProt O43364 129-215, R185T) (O43364 129-215 R185T): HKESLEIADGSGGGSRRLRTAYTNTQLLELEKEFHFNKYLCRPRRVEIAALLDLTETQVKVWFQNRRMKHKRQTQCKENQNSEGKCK
Chain of ALX4 (Homo sapiens, UniProt Q9H161 200-286, Q225E) (Q9H161 200-286 Q225E): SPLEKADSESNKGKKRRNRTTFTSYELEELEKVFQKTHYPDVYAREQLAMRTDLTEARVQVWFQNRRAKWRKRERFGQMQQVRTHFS
Chain of PRRX1 (Homo sapiens, UniProt P54821 80-166, F113S) (P54821 80-166 F113S): as the sequence (P54821 80-166) above, with F34S counted along it
Chain of HOXA2 (Homo sapiens, UniProt O43364 129-215, R185K) (O43364 129-215 R185K): as the sequence (O43364 129-215 R185T) above, with T57K counted along it
Chain of HOXB6 (Homo sapiens, UniProt P17509 132-218, K202E) (P17509 132-218 K202E): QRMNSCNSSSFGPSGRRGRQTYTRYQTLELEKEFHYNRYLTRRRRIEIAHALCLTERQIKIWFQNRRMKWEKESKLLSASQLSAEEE
Chain of MSX2 (Homo sapiens, UniProt P35548 130-214, F161Y) (P35548 130-214 F161Y): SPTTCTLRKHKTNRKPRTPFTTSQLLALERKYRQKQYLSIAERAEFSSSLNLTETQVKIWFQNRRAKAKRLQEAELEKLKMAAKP
Chain of MSX2 (Homo sapiens, UniProt P35548 130-214) (P35548 130-214): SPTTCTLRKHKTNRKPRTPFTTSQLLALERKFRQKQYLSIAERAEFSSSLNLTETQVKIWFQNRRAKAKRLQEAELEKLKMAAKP
Chain of HOXA4 (Homo sapiens, UniProt Q00056 201-287, W262F) (Q00056 201-287 W262F): as the sequence (Q00056 201-287 W262R) above, with R62F counted along it
Chain of HOXA7 (Homo sapiens, UniProt P31268 116-202, W177C) (P31268 116-202 W177C): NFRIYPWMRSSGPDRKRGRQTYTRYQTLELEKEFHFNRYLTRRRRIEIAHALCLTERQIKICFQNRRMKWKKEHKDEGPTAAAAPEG
Chain of ALX1 (Q15699 118-204): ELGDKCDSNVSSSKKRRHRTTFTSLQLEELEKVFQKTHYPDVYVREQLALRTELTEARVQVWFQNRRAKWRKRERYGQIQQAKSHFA
Chain of HOXB6 (Homo sapiens, UniProt P17509 132-218) (P17509 132-218): as the sequence (P17509 132-218 K202E) above, with E71K counted along it
Chain of HOXA7 (Homo sapiens, UniProt P31268 116-202) (P31268 116-202): as the sequence (P31268 116-202 W177C) above, with C62W counted along it
Chain of ALX4 (Homo sapiens, UniProt Q9H161 200-286) (Q9H161 200-286): as the sequence (Q9H161 200-286 Q225E) above, with E26Q counted along it
Chain of VAX1 (Homo sapiens, UniProt Q5SQQ9 86-172, K157R) (Q5SQQ9 86-172 K157R): as the sequence (Q5SQQ9 86-172 T142I) above, with I57T, K72R counted along it

With ATAATTAC, the binding signal in assay [1] is 12.1 upbm affinity estimate (log intensity, higher = more binding, comparable within an allelic series); in [2], 10.9 upbm affinity estimate (log intensity, higher = more binding, comparable within an allelic series); in [3] it was 12.2 upbm affinity estimate (log intensity, higher = more binding, comparable within an allelic series); in assay [4] it was 14 upbm affinity estimate (log intensity, higher = more binding, comparable within an allelic series); in assay [5], 11.6 upbm affinity estimate (log intensity, higher = more binding, comparable within an allelic series); in assay [6], 10.2 upbm affinity estimate (log intensity, higher = more binding, comparable within an allelic series). In addition, the binding signal in assay [7] is 13.4 upbm affinity estimate (log intensity, higher = more binding, comparable within an allelic series); in assay [8] it was 13.7 upbm affinity estimate (log intensity, higher = more binding, comparable within an allelic series); in assay [9], 13.1 upbm affinity estimate (log intensity, higher = more binding, comparable within an allelic series); in assay [10], 13.9 upbm affinity estimate (log intensity, higher = more binding, comparable within an allelic series); in assay [11], 14.2 upbm affinity estimate (log intensity, higher = more binding, comparable within an allelic series); in [12], 14 upbm affinity estimate (log intensity, higher = more binding, comparable within an allelic series). For the same sequence, the binding signal in [13] is 13.7 upbm affinity estimate (log intensity, higher = more binding, comparable within an allelic series); in assay [14], 13.4 upbm affinity estimate (log intensity, higher = more binding, comparable within an allelic series); in assay [15], 9.02 upbm affinity estimate (log intensity, higher = more binding, comparable within an allelic series); in assay [16] it was 12.5 upbm affinity estimate (log intensity, higher = more binding, comparable within an allelic series); in assay [17], 12.2 upbm affinity estimate (log intensity, higher = more binding, comparable within an allelic series); in [18], 13.5 upbm affinity estimate (log intensity, higher = more binding, comparable within an allelic series). The binding signal in assay [19] is 13.5 upbm affinity estimate (log intensity, higher = more binding, comparable within an allelic series); in assay [20] it was 12.6 upbm affinity estimate (log intensity, higher = more binding, comparable within an allelic series).
Turning to CATAATTA, the binding signal in assay [1] is 12 upbm affinity estimate (log intensity, higher = more binding, comparable within an allelic series); in assay [2] it was 10.9 upbm affinity estimate (log intensity, higher = more binding, comparable within an allelic series); in assay [3], 12 upbm affinity estimate (log intensity, higher = more binding, comparable within an allelic series); in assay [4], 14.2 upbm affinity estimate (log intensity, higher = more binding, comparable within an allelic series); in assay [5] it was 11.6 upbm affinity estimate (log intensity, higher = more binding, comparable within an allelic series); in [6], 10.2 upbm affinity estimate (log intensity, higher = more binding, comparable within an allelic series). Further, the binding signal in assay [7] is 13.7 upbm affinity estimate (log intensity, higher = more binding, comparable within an allelic series); in assay [8], 13.6 upbm affinity estimate (log intensity, higher = more binding, comparable within an allelic series); in assay [9], 12.8 upbm affinity estimate (log intensity, higher = more binding, comparable within an allelic series); in assay [10] it was 13.8 upbm affinity estimate (log intensity, higher = more binding, comparable within an allelic series); in assay [11], 14.3 upbm affinity estimate (log intensity, higher = more binding, comparable within an allelic series); in [12], 13.9 upbm affinity estimate (log intensity, higher = more binding, comparable within an allelic series). Further, the binding signal in assay [13] was 13.5 upbm affinity estimate (log intensity, higher = more binding, comparable within an allelic series); in [14], 13.6 upbm affinity estimate (log intensity, higher = more binding, comparable within an allelic series); in assay [15] it was 9.06 upbm affinity estimate (log intensity, higher = more binding, comparable within an allelic series); in assay [16], 12.6 upbm affinity estimate (log intensity, higher = more binding, comparable within an allelic series); in [17], 12.2 upbm affinity estimate (log intensity, higher = more binding, comparable within an allelic series); in assay [18] it was 13.6 upbm affinity estimate (log intensity, higher = more binding, comparable within an allelic series). The binding signal in assay [19] is 13.7 upbm affinity estimate (log intensity, higher = more binding, comparable within an allelic series); in assay [20], 12.4 upbm affinity estimate (log intensity, higher = more binding, comparable within an allelic series).
As to ATAATTAA, the binding signal was 12.1 upbm affinity estimate (log intensity, higher = more binding, comparable within an allelic series) in [1]; 10.9 upbm affinity estimate (log intensity, higher = more binding, comparable within an allelic series) in assay [2]; 12.1 upbm affinity estimate (log intensity, higher = more binding, comparable within an allelic series) in [3]; 14.5 upbm affinity estimate (log intensity, higher = more binding, comparable within an allelic series) in [4]; 12 upbm affinity estimate (log intensity, higher = more binding, comparable within an allelic series) in assay [5]; 10.3 upbm affinity estimate (log intensity, higher = more binding, comparable within an allelic series) in assay [6]. Moreover, the binding signal is 14.2 upbm affinity estimate (log intensity, higher = more binding, comparable within an allelic series) in assay [7]; 13.6 upbm affinity estimate (log intensity, higher = more binding, comparable within an allelic series) in assay [8]; 13 upbm affinity estimate (log intensity, higher = more binding, comparable within an allelic series) in assay [9]; 13.7 upbm affinity estimate (log intensity, higher = more binding, comparable within an allelic series) in assay [10]; 14.3 upbm affinity estimate (log intensity, higher = more binding, comparable within an allelic series) in assay [11]; 13.9 upbm affinity estimate (log intensity, higher = more binding, comparable within an allelic series) in assay [12]. The binding signal in [13] was 13.5 upbm affinity estimate (log intensity, higher = more binding, comparable within an allelic series); in assay [14], 13.7 upbm affinity estimate (log intensity, higher = more binding, comparable within an allelic series); in assay [15] it was 8.99 upbm affinity estimate (log intensity, higher = more binding, comparable within an allelic series); in assay [16], 12.8 upbm affinity estimate (log intensity, higher = more binding, comparable within an allelic series); in assay [17] it was 12.6 upbm affinity estimate (log intensity, higher = more binding, comparable within an allelic series); in assay [18], 13.7 upbm affinity estimate (log intensity, higher = more binding, comparable within an allelic series). Further, the binding signal in assay [19] was 13.5 upbm affinity estimate (log intensity, higher = more binding, comparable within an allelic series); in assay [20] it was 12.4 upbm affinity estimate (log intensity, higher = more binding, comparable within an allelic series).
